{"source": "paper PMC7862700", "about": "“An all-to-all approach to the identification of sequence-specific readers for epigenetic DNA modifications on cytosine”", "assay_in_all_cases": "DAPPL (digital affinity profiling via proximity ligation, sequencing); 10 mM Tris-HCl pH 7.5, 50 mM NaCl, 1 mM DTT, 4% glycerol, room temperature, 30 min; GST-TFs on glutathione beads, 16-mer random dsDNA library, 0.1% formaldehyde crosslink after washing; high values mean tight binding", "conditions_in_all_cases": "protein: recombinant; tags: N-terminal GST; dsDNA, one strand shown", "key": {"FEV": {"molecular_target": "T1, FEV (Homo sapiens, UniProt Q99581 1-238)", "T1 sequence": "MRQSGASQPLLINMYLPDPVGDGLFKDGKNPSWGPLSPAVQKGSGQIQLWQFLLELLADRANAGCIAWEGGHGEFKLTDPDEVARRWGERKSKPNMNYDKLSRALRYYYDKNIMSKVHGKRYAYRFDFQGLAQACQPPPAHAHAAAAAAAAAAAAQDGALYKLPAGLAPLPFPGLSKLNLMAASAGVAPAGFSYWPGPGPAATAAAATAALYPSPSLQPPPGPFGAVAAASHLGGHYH", "procedure,_shortened": "(§1)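 In yeast, human transcription factors were expressed with a GST fusion, then pulled down on glutathione beads and given DNA barcodes. Pooled with a tag-only sample, they were exposed to 200 nmole of a 16-mer random double-stranded DNA library (Tris/NaCl/DTT/glycerol buffer, room temperature, 30 min), washed, crosslinked with 0.1% formaldehyde, proximity-ligated using BsaI/T4 ligase for 1 h at 37 °C, PCR-amplified and read on an Illumina NextSeq500. Each hexamer's frequency of reads for a factor, divided by the matching frequency for the tag-only sample, gives the binding signal.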"}, "ETV5": {"molecular_target": "ETV5 (Homo sapiens, UniProt P41161 1-510)", "sequence (P41161 whole entry)": "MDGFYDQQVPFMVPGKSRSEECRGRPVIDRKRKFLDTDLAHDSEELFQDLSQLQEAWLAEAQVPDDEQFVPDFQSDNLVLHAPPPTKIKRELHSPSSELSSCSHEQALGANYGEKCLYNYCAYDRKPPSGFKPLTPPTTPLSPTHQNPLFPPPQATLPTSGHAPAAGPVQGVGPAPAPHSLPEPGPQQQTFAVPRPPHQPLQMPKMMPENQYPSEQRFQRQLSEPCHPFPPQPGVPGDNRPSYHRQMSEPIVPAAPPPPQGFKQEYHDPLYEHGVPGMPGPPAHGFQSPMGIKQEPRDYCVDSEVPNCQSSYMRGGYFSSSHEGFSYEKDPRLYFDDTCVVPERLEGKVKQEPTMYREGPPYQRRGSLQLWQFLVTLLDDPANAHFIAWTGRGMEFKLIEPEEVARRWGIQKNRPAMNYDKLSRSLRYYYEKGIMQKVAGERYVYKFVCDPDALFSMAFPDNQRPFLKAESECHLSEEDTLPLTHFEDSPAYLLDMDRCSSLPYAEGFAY", "procedure,_shortened": "as §1"}, "SPIC": {"molecular_target": "T2, SPIC (Homo sapiens, UniProt Q8N5J4 1-248)", "T2 sequence": "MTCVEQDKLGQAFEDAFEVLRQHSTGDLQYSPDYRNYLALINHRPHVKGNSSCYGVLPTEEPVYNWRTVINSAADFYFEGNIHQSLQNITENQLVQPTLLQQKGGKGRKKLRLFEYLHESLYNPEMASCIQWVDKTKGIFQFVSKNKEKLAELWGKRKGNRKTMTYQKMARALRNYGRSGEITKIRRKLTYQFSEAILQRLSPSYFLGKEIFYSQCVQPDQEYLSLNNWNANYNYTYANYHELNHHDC", "procedure,_shortened": "as §1"}, "ELF4": {"molecular_target": "ELF4 (Homo sapiens, UniProt Q99607 1-663)", "sequence (Q99607 whole entry)": "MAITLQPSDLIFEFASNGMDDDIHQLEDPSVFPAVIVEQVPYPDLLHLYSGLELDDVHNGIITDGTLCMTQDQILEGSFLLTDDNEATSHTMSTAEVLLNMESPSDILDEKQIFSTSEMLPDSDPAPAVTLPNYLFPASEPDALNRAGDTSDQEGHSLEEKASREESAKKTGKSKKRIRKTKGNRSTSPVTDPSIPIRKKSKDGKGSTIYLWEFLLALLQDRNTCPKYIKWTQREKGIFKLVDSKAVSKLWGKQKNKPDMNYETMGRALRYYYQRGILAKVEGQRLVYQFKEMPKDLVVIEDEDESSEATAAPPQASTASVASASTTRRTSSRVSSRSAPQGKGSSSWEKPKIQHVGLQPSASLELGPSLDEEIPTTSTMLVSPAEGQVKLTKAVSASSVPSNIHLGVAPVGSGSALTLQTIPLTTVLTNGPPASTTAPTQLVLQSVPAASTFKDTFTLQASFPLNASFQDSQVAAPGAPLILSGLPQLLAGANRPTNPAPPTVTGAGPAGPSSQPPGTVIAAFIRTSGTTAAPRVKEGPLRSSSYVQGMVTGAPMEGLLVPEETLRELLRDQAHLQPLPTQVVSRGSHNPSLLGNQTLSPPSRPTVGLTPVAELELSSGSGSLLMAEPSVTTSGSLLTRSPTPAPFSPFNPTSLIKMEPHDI", "procedure,_shortened": "as §1"}, "ELK4": {"molecular_target": "T3, ELK4 (Homo sapiens, UniProt P28324-2 1-405)", "T3 sequence": "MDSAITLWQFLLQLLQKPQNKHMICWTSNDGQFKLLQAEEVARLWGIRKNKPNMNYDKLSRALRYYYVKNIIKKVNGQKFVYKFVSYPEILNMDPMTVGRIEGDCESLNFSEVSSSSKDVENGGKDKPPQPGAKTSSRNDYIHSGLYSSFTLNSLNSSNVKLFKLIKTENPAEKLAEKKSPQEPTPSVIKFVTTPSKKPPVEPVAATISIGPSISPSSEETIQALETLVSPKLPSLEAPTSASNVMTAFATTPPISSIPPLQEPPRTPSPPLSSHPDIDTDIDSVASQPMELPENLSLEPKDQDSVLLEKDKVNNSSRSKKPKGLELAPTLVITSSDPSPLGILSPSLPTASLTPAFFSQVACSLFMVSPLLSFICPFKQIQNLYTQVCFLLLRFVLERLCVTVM", "procedure,_shortened": "as §1"}, "ETV2": {"molecular_target": "T4, ETV2 (Homo sapiens, UniProt O00321 1-342)", "T4 sequence": "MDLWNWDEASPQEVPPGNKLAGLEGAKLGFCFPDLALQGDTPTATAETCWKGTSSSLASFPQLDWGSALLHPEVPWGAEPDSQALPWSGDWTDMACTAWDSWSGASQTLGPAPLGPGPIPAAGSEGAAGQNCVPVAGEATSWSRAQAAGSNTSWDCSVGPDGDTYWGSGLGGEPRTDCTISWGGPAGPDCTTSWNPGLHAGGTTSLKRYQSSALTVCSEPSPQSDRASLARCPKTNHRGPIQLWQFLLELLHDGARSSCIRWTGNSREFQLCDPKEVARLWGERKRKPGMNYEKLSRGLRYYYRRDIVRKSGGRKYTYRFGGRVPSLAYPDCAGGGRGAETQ", "procedure,_shortened": "as §1"}, "CRX": {"molecular_target": "CRX (Homo sapiens, UniProt O43186 1-299)", "sequence (O43186 whole entry)": "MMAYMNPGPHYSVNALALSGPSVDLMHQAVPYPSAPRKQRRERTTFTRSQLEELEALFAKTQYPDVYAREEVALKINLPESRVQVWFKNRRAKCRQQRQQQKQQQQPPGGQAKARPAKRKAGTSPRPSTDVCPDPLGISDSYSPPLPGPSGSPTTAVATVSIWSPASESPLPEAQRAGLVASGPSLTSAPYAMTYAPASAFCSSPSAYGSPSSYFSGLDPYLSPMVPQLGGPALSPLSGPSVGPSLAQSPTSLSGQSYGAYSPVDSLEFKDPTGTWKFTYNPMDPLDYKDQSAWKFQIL", "procedure,_shortened": "as §1"}, "ETV1": {"molecular_target": "ETV1 (Homo sapiens, UniProt P50549 1-477)", "sequence (P50549 whole entry)": "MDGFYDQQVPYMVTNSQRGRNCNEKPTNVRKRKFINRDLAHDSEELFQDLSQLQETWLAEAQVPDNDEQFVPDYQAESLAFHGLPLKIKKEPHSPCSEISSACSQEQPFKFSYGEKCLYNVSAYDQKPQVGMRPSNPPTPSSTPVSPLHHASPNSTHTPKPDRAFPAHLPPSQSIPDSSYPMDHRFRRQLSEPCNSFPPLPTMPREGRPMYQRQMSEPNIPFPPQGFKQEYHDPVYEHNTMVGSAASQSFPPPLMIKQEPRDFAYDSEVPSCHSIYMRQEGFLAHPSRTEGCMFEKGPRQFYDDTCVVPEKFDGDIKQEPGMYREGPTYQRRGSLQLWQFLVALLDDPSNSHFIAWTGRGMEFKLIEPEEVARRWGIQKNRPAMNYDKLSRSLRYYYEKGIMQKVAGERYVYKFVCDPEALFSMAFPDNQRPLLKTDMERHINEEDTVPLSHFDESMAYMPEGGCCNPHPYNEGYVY", "procedure,_shortened": "as §1"}, "ETV3L": {"molecular_target": "T5, ETV3L (Homo sapiens, UniProt Q6ZN32 1-361)", "T5 sequence": "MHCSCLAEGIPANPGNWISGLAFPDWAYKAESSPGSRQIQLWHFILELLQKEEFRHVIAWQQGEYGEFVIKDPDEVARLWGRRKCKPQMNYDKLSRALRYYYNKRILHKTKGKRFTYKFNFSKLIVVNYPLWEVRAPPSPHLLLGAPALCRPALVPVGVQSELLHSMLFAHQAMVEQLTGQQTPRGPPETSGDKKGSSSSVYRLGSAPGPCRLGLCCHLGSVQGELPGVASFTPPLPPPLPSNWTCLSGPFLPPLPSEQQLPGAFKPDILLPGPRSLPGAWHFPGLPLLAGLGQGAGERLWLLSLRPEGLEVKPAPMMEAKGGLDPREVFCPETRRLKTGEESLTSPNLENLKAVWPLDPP", "procedure,_shortened": "as §1"}, "ETS2": {"molecular_target": "T6, ETS2 (Homo sapiens, UniProt P15036 1-469)", "T6 sequence": "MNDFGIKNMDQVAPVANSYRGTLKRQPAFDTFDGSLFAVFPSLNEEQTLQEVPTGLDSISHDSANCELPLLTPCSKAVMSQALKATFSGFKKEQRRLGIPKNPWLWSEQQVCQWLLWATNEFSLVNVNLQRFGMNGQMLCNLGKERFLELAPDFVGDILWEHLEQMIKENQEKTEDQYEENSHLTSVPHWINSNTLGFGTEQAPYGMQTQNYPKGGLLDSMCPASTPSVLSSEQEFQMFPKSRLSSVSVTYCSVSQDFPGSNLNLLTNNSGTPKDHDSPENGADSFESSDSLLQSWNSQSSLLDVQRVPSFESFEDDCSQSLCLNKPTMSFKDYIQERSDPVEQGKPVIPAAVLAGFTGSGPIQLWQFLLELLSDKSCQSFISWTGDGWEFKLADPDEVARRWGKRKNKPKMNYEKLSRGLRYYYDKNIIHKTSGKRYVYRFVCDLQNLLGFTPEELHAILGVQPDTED", "procedure,_shortened": "as §1"}, "SPDEF": {"molecular_target": "T7, SPDEF (Homo sapiens, UniProt O95238 1-335)", "T7 sequence": "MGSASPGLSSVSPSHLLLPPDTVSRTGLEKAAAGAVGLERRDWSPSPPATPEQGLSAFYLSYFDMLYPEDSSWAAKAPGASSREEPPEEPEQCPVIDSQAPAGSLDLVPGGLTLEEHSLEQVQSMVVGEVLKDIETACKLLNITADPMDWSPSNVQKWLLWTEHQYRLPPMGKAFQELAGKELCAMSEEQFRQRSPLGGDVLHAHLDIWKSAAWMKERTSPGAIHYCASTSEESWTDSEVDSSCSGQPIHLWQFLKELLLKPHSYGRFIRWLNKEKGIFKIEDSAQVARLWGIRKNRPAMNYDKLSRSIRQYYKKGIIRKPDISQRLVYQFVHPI", "procedure,_shortened": "as §1"}, "ETV7": {"molecular_target": "T8, ETV7 (Homo sapiens, UniProt Q9Y603 1-341)", "T8 sequence": "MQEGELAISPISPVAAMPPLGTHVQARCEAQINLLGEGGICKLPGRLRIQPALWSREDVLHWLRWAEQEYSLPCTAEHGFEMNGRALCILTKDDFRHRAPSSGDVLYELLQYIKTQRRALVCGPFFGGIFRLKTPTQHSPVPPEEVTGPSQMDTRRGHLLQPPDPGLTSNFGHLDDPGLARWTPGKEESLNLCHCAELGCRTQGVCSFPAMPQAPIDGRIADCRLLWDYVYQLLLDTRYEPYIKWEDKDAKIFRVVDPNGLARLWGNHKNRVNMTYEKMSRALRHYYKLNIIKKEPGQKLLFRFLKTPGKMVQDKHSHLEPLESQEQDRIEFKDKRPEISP", "procedure,_shortened": "as §1"}, "ETV3": {"molecular_target": "T9, ETV3 (Homo sapiens, UniProt P41162-2 1-143)", "T9 sequence": "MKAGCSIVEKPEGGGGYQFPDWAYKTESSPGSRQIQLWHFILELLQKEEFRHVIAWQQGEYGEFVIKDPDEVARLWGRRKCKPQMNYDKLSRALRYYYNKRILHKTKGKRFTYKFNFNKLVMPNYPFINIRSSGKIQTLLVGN", "procedure,_shortened": "as §1"}, "ERF": {"molecular_target": "T10, ERF (Homo sapiens, UniProt P50548 1-548)", "T10 sequence": "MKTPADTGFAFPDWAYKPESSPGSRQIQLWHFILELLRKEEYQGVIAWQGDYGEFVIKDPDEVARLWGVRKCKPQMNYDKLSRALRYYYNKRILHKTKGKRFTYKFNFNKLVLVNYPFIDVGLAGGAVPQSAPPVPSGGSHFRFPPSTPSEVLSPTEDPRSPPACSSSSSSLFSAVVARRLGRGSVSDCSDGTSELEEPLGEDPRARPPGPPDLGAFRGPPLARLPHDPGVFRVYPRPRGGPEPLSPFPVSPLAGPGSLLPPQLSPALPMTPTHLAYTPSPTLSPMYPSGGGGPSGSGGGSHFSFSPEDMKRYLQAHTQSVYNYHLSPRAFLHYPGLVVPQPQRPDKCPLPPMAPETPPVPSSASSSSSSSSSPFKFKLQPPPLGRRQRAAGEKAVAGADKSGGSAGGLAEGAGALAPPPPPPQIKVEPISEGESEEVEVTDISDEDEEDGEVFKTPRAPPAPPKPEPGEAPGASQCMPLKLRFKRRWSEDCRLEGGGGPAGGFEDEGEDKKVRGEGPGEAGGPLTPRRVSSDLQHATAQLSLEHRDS", "procedure,_shortened": "as §1"}, "ETV6": {"molecular_target": "ETV6 (Homo sapiens, UniProt P41212 1-452)", "sequence (P41212 whole entry)": "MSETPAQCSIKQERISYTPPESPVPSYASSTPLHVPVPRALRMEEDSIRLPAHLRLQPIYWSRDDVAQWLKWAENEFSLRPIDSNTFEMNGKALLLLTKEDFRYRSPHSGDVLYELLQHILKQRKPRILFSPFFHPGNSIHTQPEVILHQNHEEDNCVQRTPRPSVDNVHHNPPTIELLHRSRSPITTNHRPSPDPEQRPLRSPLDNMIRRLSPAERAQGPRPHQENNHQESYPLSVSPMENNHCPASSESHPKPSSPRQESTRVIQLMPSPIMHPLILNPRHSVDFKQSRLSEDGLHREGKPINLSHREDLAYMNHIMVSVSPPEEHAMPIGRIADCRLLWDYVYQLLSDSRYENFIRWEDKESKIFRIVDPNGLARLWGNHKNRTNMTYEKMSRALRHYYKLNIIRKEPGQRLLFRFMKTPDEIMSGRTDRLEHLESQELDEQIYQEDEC", "procedure,_shortened": "as §1"}}}
{"sequence": "TCAACG", "values": [{"measurement": "binding signal", "setting": "FEV", "value": "1.06 fold enrichment (6-mer frequency, TF over GST control)"}, {"measurement": "binding signal", "setting": "ETV5", "value": "1.12 fold enrichment (6-mer frequency, TF over GST control)"}, {"measurement": "binding signal", "setting": "SPIC", "value": "1.1 fold enrichment (6-mer frequency, TF over GST control)"}, {"measurement": "binding signal", "setting": "ELF4", "value": "1.11 fold enrichment (6-mer frequency, TF over GST control)"}, {"measurement": "binding signal", "setting": "ELK4", "value": "1.09 fold enrichment (6-mer frequency, TF over GST control)"}, {"measurement": "binding signal", "setting": "ETV2", "value": "1.18 fold enrichment (6-mer frequency, TF over GST control)"}, {"measurement": "binding signal", "setting": "CRX", "value": "1.1 fold enrichment (6-mer frequency, TF over GST control)"}, {"measurement": "binding signal", "setting": "ETV1", "value": "1.15 fold enrichment (6-mer frequency, TF over GST control)"}, {"measurement": "binding signal", "setting": "ETV3L", "value": "1.07 fold enrichment (6-mer frequency, TF over GST control)"}, {"measurement": "binding signal", "setting": "ETS2", "value": "1.13 fold enrichment (6-mer frequency, TF over GST control)"}, {"measurement": "binding signal", "setting": "SPDEF", "value": "1.05 fold enrichment (6-mer frequency, TF over GST control)"}, {"measurement": "binding signal", "setting": "ETV7", "value": "1 fold enrichment (6-mer frequency, TF over GST control)"}, {"measurement": "binding signal", "setting": "ETV3", "value": "1.14 fold enrichment (6-mer frequency, TF over GST control)"}]}
{"sequence": "CAACGC", "values": [{"measurement": "binding signal", "setting": "FEV", "value": "1.06 fold enrichment (6-mer frequency, TF over GST control)"}, {"measurement": "binding signal", "setting": "ETV5", "value": "1.01 fold enrichment (6-mer frequency, TF over GST control)"}, {"measurement": "binding signal", "setting": "SPIC", "value": "1.1 fold enrichment (6-mer frequency, TF over GST control)"}, {"measurement": "binding signal", "setting": "ELF4", "value": "1.11 fold enrichment (6-mer frequency, TF over GST control)"}, {"measurement": "binding signal", "setting": "ELK4", "value": "1.03 fold enrichment (6-mer frequency, TF over GST control)"}, {"measurement": "binding signal", "setting": "ETV2", "value": "1.1 fold enrichment (6-mer frequency, TF over GST control)"}, {"measurement": "binding signal", "setting": "ETV1", "value": "1.05 fold enrichment (6-mer frequency, TF over GST control)"}, {"measurement": "binding signal", "setting": "ERF", "value": "1.05 fold enrichment (6-mer frequency, TF over GST control)"}, {"measurement": "binding signal", "setting": "ETV3L", "value": "1.07 fold enrichment (6-mer frequency, TF over GST control)"}, {"measurement": "binding signal", "setting": "ETS2", "value": "1.07 fold enrichment (6-mer frequency, TF over GST control)"}, {"measurement": "binding signal", "setting": "SPDEF", "value": "1.08 fold enrichment (6-mer frequency, TF over GST control)"}, {"measurement": "binding signal", "setting": "ETV7", "value": "1.09 fold enrichment (6-mer frequency, TF over GST control)"}, {"measurement": "binding signal", "setting": "ETV6", "value": "1.03 fold enrichment (6-mer frequency, TF over GST control)"}]}
